Rows were chosen to be rich in hits. Some 4% of all compounds tested hit in one or more screens of this group.
Gli-Sufu block = blocks Gli-Sufu signaling in a luciferase reporter. AID 588413. 340,000 tested, 0.74% active. inhibition, % at 5 µM. Sufu-KO-LIGHT fibroblasts, Gli luciferase reporter luminescence;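 active = inhibition above about 55%, limit read from the data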
Mdm2 MdmX PPI = inhibitors of human Mdm2/MdmX interaction | O15151+Q00987 | SaOS-2 split-luciferase Mdm2/MdmX complementation, luminescence | inhibition, % at 8 µM | 330,000 tested, 3% active | AID 485346;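 active = inhibition of at least 50% at 8 µM in the primary screen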
Target sequence (O15151 whole entry, looked up): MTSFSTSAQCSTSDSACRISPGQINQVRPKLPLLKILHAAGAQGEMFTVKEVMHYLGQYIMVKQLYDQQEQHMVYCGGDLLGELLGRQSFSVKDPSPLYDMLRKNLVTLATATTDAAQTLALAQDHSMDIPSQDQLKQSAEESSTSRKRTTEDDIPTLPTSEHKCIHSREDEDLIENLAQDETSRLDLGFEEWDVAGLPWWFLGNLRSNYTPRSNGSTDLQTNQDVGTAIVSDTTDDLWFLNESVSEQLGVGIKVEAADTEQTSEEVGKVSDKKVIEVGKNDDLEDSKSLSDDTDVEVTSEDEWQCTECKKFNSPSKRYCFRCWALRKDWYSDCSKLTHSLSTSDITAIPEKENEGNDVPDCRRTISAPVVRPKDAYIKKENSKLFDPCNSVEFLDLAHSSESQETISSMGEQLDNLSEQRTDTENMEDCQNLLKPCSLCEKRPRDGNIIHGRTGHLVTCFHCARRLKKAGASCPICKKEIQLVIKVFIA
Target sequence (Q00987 whole entry, looked up): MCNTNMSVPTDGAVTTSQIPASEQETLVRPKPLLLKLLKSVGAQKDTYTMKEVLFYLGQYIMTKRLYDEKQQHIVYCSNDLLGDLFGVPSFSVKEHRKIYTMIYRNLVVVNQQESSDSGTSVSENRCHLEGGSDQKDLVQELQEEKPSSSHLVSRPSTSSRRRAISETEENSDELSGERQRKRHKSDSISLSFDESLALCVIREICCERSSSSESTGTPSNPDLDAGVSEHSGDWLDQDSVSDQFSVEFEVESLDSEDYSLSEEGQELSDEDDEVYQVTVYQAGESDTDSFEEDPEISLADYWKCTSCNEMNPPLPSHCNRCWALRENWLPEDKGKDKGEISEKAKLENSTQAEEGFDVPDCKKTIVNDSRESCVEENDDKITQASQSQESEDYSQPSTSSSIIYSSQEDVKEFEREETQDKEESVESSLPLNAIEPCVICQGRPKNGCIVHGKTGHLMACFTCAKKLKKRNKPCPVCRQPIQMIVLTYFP
Beta cell apopt = blocks beta cell apoptosis. INS-1E cytokine-induced death, ATP luminescence, 48 h; percent of positive-control rescue, neutral wells zero. protection from apoptosis, % (no concentration beside the values). 300,000 tested, 0.8% active. AID 435005;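 active = Every replicate reaches about 75%, or at least half do and their mean reaches it too, limit read from the data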;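 also: higher means more ATP so stronger rescue from cytokine killing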
CSC inhib = cancer stem cell inhibition; inhibition, % at 7.5 µM; 300,000 tested, 1.1% active; cancer stem cell-like cells viability, luminescence; in the data active = inhibition above about 75%; tested in HMLE shEcad cells
Shn3 3UTR inh = Schnurri-3 reporter inhibition in Clone20 osteoblasts; inhibition, % at 12.5 µM; 360,000 tested, 0.52% active; Clone20 osteoblast Shn3 3'UTR firefly luciferase, 24 h;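 active = mean inhibition of at least 75% with every replicate also reaching 75%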
PAX8 inh HTS = inhibitors of PAX8 transcriptional activity in RMG-I cells | RMG-I TPO-luciferase reporter, SteadyGlo, 24 h | inhibition, % at 12.6 µM | 360,000 tested, 1.2% active | AID 652154;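 active = mean replicate inhibition at least 60% with every replicate also reaching 60%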;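 also: luciferase light reporting Pax8 driven TPO promoter activity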
Mdm2 MdmX conf = confirmation of human Mdm2/MdmX interaction inhibitors. shares compounds with Mdm2 MdmX PPI. Mdm2-MdmX binding, luminescent assay. inhibition, % at 8 µM. 10,000 tested, 55% active. AID 489028; in the data active = inhibition above about 40%
Full FLuc ctr = inhibits full-length luciferase, flagging false Mdm2/MdmX hits; shares compounds with Mdm2 MdmX PPI; SaOS-2 full-length luciferase counterscreen, luminescence; inhibition, % at 8 µM; 6,200 tested, 77% active; AID 504607;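 active = mean inhibition at 8 µM reaching about 37%, which flags the compound as non-specific, limit read from the data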;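 also: p53-null SaOS-2 cells with luciferase driven by a doxycycline-inducible promoter; compound on cells about two nights before reading with doxycycline added after day one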
Numbers stand for hits; 0 = inactive; - = not tested or not shown.

SMILES	Gli-Sufu block	Mdm2 MdmX PPI	Beta cell apopt	CSC inhib	Shn3 3UTR inh	PAX8 inh HTS	Mdm2 MdmX conf	others
Cc1cc(NC(=O)c2ccc(Cl)cc2)c(C)cc1O	0	0	-	0	0	0	-
CCNC(=O)Nc1ccc2c(c1)C(=O)N(C)[C@H]1CC[C@H](CC(=O)NCc3cccc(F)c3)O[C@H]1CO2	-	-	-	-	-	0	-
CCCNC(=O)c1nnsc1S(=O)c1ccc(Cl)cc1 (stereo unspecified)	0	97	-	-	96	79	100	Full FLuc ctr=0
COc1ccc(NC(=O)N(C)C[C@@H]2Oc3ccc(N(C)C)cc3C(=O)N([C@@H](C)CO)C[C@@H]2C)cc1	-	-	-	-	-	0	-
COc1ccccc1/C=N/NC(=O)c1c(-c2ccccc2)noc1C	0	0	0	0	0	0	-
O=C(CN1C(=O)/C(=C\c2cccc(F)c2)Oc2ccccc21)N1CCN(c2ccccn2)CC1	0	0	0	0	0	0	-
COc1ccc2c3c([nH]c2c1)[C@@H](CO)N(Cc1ccccn1)CC31CN(C(=O)c2ccccn2)C1	-	-	-	-	-	0	-
CN(C)Cc1cn(CC[C@H]2CC[C@@H](NC(=O)Nc3ccccc3F)[C@@H](CO)O2)nn1	-	-	-	-	-	0	-
C=C1C(C(=O)Nc2ccc(OCC)cc2)C1C(=O)Nc1ccc(OCC)cc1 (stereo unspecified)	0	0	0	0	0	0	-
COC(=O)c1cc(=O)n(CCc2ccccc2F)c(=Nc2ccc(F)c(Cl)c2)s1	0	73	76	122	0	0	0
COc1ccc2c(c1OC)C(=O)OC2Nc1nc(-c2ccc([N+](=O)[O-])cc2)cs1 (stereo unspecified)	0	0	0	0	0	0	-
O=C(NCCCO)c1c(O)c2cccc3c2n(c1=O)CCC3	0	81.5	0	0	0	0	56.2	Full FLuc ctr=0
CC(=O)C1=C(O)CC(c2ccccc2)CC1=NCCc1c(C)[nH]c2ccc(C)cc12 (stereo unspecified)	0	0	0	0	0	0	-
CO[C@@H]1CN(C)C(=O)c2cc(NC(=O)C3CCCC3)ccc2OC[C@H](C)N(C)C[C@H]1C	-	-	-	-	-	0	-
CC(C)(C)N1C(=O)[C@H]2[C@@H](c3ccc(Br)cc3)N3C(=O)N(c4ccc(Br)cc4)C(=O)[C@@]3(Cc3ccccc3)[C@H]2C1=O	0	83	0	0	0	-	89	Full FLuc ctr=0
CO[C@@H]1CN(C)C(=O)c2ccc(NC(=O)Nc3cccc(F)c3)cc2OC[C@H](C)NC[C@H]1C	-	-	-	-	-	0	-
O=C(N/N=C/c1cccc2ccccc12)c1ccncc1	0	0	-	0	0	0	-
Cc1ccc(NC(C)c2cc(Cl)ccc2O)cc1 (stereo unspecified)	0	0	0	0	0	0	-
O=C(NNC1=C(C(=O)C(F)(F)F)CCC1)c1ccc(Cl)cc1	0	52	0	82	0	-	55	Full FLuc ctr=76
C[C@H](CO)N1C[C@H](C)[C@H](CN(C)Cc2cccnc2)Oc2cc(/C=C/c3ccccc3)ccc2S1(=O)=O	-	-	-	-	-	0	-
COc1ccccc1NC(=O)N1CCC(c2nc3cc(C)c(C)cc3[nH]2)CC1	0	57	0	0	0	0	70	Full FLuc ctr=72
Nc1c(C(=O)Nc2ccccc2)c2nc3ccccc3nc2n1CCCN1CCOCC1	0	67	0	98	0	0	0
CCc1nc(Sc2nnnn2-c2ccccc2)c2c3c(sc2n1)CCCC3	0	93.5	0	0	0	0	83.9	Full FLuc ctr=52.4
O=C(C[C@@H]1C[C@H]2c3cc(NS(=O)(=O)c4ccccc4)ccc3O[C@H]2[C@H](CO)O1)NCC1CC1	-	-	-	-	-	0	-
O=C(NCC1CC1)[C@H]1[C@H](CO)[C@H]2Cn3c(ccc(-c4ccccc4)c3=O)[C@H]2N1Cc1cocn1	-	-	-	-	-	0	-
SMILES	Gli-Sufu block	Mdm2 MdmX PPI	Beta cell apopt	CSC inhib	Shn3 3UTR inh	PAX8 inh HTS	Mdm2 MdmX conf	others
CC(C)c1ccc(C2C3=C(CC(C)(C)CC3=O)NC3=C2C(=O)c2ccccc23)cc1 (stereo unspecified)	0	73	0	0	0	-	0
Cc1ccc(S(=O)(=O)N2CCN(C(=O)c3cc(-c4cccs4)nn3-c3ccccc3)CC2)cc1	0	67.0	0	0	0	0	41.1	Full FLuc ctr=88.0
C[C@H](CO)N1C[C@H](C)[C@H](CN(C)C(=O)Nc2ccc(F)cc2)OCCCC[C@H](C)Oc2ccc(NS(C)(=O)=O)cc2C1=O	-	-	-	-	-	0	-
Cc1cccc(-c2ccc([C@@H]3[C@H](CO)N4CCCCN(S(=O)(=O)c5cn(C)cn5)C[C@@H]34)cc2)c1	-	-	-	-	-	0	-
O=C(CCCN1C(=O)/C(=C\c2cccs2)SC1=S)Nc1ccccn1	0	70	0	0	0	0	64	Full FLuc ctr=38
Cc1ccc(NC(=O)Cn2c(O)c(N=NC(N)=S)c3ccccc32)cc1	0	51.2	0	0	0	0	0	Full FLuc ctr=64.8
COC(=O)C1=C(C)N(Cc2ccccc2)C(=NCCc2c[nH]c3ccccc23)N[C@H]1c1ccccc1	0	55.4	0	0	0	-	0
O=S(=O)(CCSc1nc2ccccc2o1)c1nc2ccccc2s1	0	83.1	0	0	0	-	72.0	Full FLuc ctr=0
Cc1ccc(S(=O)(=O)N[C@@H]2CC[C@H](CC(=O)NCCN3CCCCC3)O[C@@H]2CO)cc1	-	-	-	-	-	0	-
CN(C)C=NC(=O)c1[nH]c2ccc(Cl)cc2c1-c1ccccc1	0	79.8	0	0	0	0	0
Cc1ccc(S(=O)(=O)Nc2ccc3c(c2)C(=O)N([C@@H](C)CO)C[C@@H](C)[C@H](CN(C)S(=O)(=O)c2ccc(C)cc2)OCCCC[C@@H](C)O3)cc1	-	-	-	-	-	0	-
C/C(=N/NC(=O)c1nnn(-c2nonc2N)c1COc1ccccc1)c1ccc(O)cc1	0	75	0	0	0	0	0
O=S(=O)(c1ccc(Cl)cc1)N1CCN(Cc2ccc(O)c3ncccc23)CC1	0	76.9	85.5	89.1	87.7	0	67.5	Full FLuc ctr=0
CCCN(C)C[C@@H]1OCCCC[C@@H](C)Oc2ccc(NS(=O)(=O)c3ccc(F)cc3)cc2C(=O)N([C@H](C)CO)C[C@@H]1C	-	-	-	-	-	0	-
CCCNC(=O)[C@@H]1[C@@H](CO)[C@@H]2Cn3c(ccc(/C=C/c4ccccc4)c3=O)[C@H]1N2C(=O)c1cccnc1	-	-	-	-	-	0	-
O=C(Nc1ccccc1)Nc1ccc(Cl)c([N+](=O)[O-])c1	0	79.6	0	0	0	0	50.4	Full FLuc ctr=42.7
c1ccc(CN2CCC(CNc3ncnc4ccccc34)C2)cc1 (stereo unspecified)	0	-	-	-	0	-	-
CC(c1ccccc1)N1C(=O)/C(=C/c2ccncc2)SC1=S (stereo unspecified)	0	67	-	85	0	0	0
COc1ccc(-c2cn(-c3ccc(SC(F)F)cc3)c3[n+]2CCC3)cc1OC	0	0	0	0	0	-	-
CN(C)c1ccc(C(=O)c2ccc(N(C)C)c3ccccc23)cc1	0	56	0	0	0	-	50	Full FLuc ctr=181
Cc1ccc2[nH]c(=O)c(C3C(C#N)=C(N)Oc4c3ccc3cccnc43)cc2c1 (stereo unspecified)	0	57	91	0	0	-	42	Full FLuc ctr=44

High-throughput results as filed in PubChem BioAssay.
